Data published in PubChem BioAssay (NCI).
This is part of a sample that, as a whole, favours compounds with a hit. Of some 83,000 tested, about 20% had one in any assay.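 Cells were grown in 96-well plates and exposed to the test compound at a single concentration for 48 hours; results are reported as percent growth, with values below 10 considered active.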 A number with no mark means an inactive call. The source made the active and inactive calls.

Assays:
Assay in all cases: NCI-60 one-dose screen, 48 h (100 = growth as untreated, 0 = no growth, -100 = all killed)
Details in all cases: 10 µM
NCI-H23 lung = test system: NCI-H23 lung
NCI-H226 lung = test system: NCI-H226 lung
NCI-H322M lung = test system: NCI-H322M lung
HOP-62 NSCLC = test system: HOP-62 NSCLC
NCI-H460 lung = test system: NCI-H460 lung
HOP-92 NSCLC = test system: HOP-92 NSCLC
NCI-H522 lung = test system: NCI-H522 lung
A549/ATCC NSCLC = test system: A549/ATCC NSCLC
786-0 renal = test system: 786-0 renal
COLO 205 colon = test system: COLO 205 colon
DU-145 prostate = test system: DU-145 prostate
K-562 leukemia = test system: K-562 leukemia
MALME-3M melanoma = test system: MALME-3M melanoma
MDA-MB-231 breast = test system: MDA-MB-231 breast
RXF 393 renal = test system: RXF 393 renal
SF-268 CNS = test system: SF-268 CNS
SF-295 CNS = test system: SF-295 CNS
SF-539 CNS = test system: SF-539 CNS
UACC-257 melanoma = test system: UACC-257 melanoma
M14 melanoma = test system: M14 melanoma

SMILES | growth (NCI-H23 lung) | growth (NCI-H226 lung) | growth (NCI-H322M lung) | growth (HOP-62 NSCLC) | growth (NCI-H460 lung) | growth (HOP-92 NSCLC) | growth (NCI-H522 lung) | growth (A549/ATCC NSCLC) | growth (786-0 renal) | growth (COLO 205 colon) | growth (DU-145 prostate) | growth (K-562 leukemia) | growth (MALME-3M melanoma) | growth (MDA-MB-231 breast) | growth (RXF 393 renal) | growth (SF-268 CNS) | growth (SF-295 CNS) | growth (SF-539 CNS) | growth (UACC-257 melanoma) | growth (M14 melanoma)
N=C(N)c1ccc(-c2ccc(-c3ccccc3)s2)s1 | 54.6% | -19.8% (active) | -86.2% (active) | -83.9% (active) | -70% (active) | -37.8% (active) | -69.4% (active) | -60.8% (active) | -36.7% (active) | -96.3% (active) | -93.8% (active) | -63.1% (active) | -81.1% (active) | -76.8% (active) | -93.2% (active) | -56.6% (active) | -75.3% (active) | -54.7% (active) | -59.9% (active) | -68.9% (active)
C/C(=N\NC(=O)c1sc(=S)n(C)c1N)c1cc2ccccc2o1 | 71.6% | 73.9% | 45.4% | 69.4% | 37.2% | 58.8% | 36.2% | 45.4% | 57.3% | 107% | 77.4% | -10.9% (active) | 99.3% | 36% | – | 55.9% | -20.6% (active) | 71.9% | 56.5% | 40.8%
CNCCCNCCCN1C(=O)c2ccc3c4c(ccc(c24)C1=O)C(=O)N(CCCNCc1ccccc1OC)C3=O | -31% (active) | 8.88% (active) | 1.15% (active) | 7.81% (active) | -16.6% (active) | -32.1% (active) | -52.7% (active) | 1.84% (active) | 10.4% | -72.8% (active) | -91.5% (active) | 4.42% (active) | -89.7% (active) | 7.69% (active) | -11.5% (active) | 4.85% (active) | 25.3% | 24.3% | -80.7% (active) | 0.979% (active)
C=C[C@]1(C)C=C2C(=O)[C@@]3(O)OC(=O)[C@@]4(CCCC(C)(C)[C@H]34)[C@@]2(O)CC1 | -60.6% (active) | -55.8% (active) | -27.4% (active) | -1.33% (active) | 0.905% (active) | -87.6% (active) | -71.7% (active) | -66.6% (active) | -98.5% (active) | -98.2% (active) | -99.4% (active) | 1.73% (active) | -69.6% (active) | -71.9% (active) | -97.4% (active) | -66.7% (active) | -17.2% (active) | -97.6% (active) | -93% (active) | -89% (active)
COc1cc(/C=C2\C(=O)Nc3cc(C)c(O)cc32)cc(OC)c1OC | 65.2% | 79.8% | 80% | 85.7% | 40% | 63.6% | 41.6% | 50.1% | 70.1% | 69.1% | 44.6% | 15.1% | – | 39.6% | 23.5% | 60.6% | 43.3% | 71.3% | -11.1% (active) | 65.9%
CCN(CC)CC(O)CNc1ccnc2cc(Cl)c(Cl)cc12 (centres undefined) | 102% | 84.9% | 92.1% | 88.9% | 100% | 53.4% | 94.1% | 101% | 86.1% | 78.1% | 92.6% | 77.7% | – | 60% | 81.5% | 83.2% | 97.9% | 95.5% | 101% | –
CCOC(=O)c1sc(NC(=O)c2cc(OC)c(OC)c(OC)c2)nc1C | 93.3% | 88.8% | 161% | 116% | 108% | 46.9% | 67.4% | 101% | 114% | 122% | 110% | 51.2% | – | 96.3% | 119% | 97.3% | 110% | 103% | 108% | –
C#CCNCCCN1C(=O)c2ccc3c4c(ccc(c24)C1=O)C(=O)N(CCCNCC#C)C3=O | -45% (active) | -48.6% (active) | -94.4% (active) | -67.8% (active) | -78.5% (active) | -26.3% (active) | -78.4% (active) | -72.3% (active) | -56.9% (active) | -86.7% (active) | -98.8% (active) | -4.82% (active) | – | 0.356% (active) | -91.4% (active) | -26.4% (active) | -82.9% (active) | -97% (active) | -87.8% (active) | -91% (active)
CS(=O)(=O)Nc1ccc([N+](=O)[O-])cc1Oc1ccccc1 | 92.6% | 96% | 103% | 93% | 102% | 51.8% | 92.6% | 89.3% | 98.4% | 99.7% | 100% | 78% | 92.4% | 118% | – | 98.4% | 84.2% | 104% | 94.7% | 105%
COc1ccc(/C(CS(=O)(=O)c2ccccc2)=N\O)cc1 | 105% | 89.1% | 108% | 109% | 109% | 109% | 97.3% | 92.1% | 104% | 114% | 119% | 103% | 106% | 113% | 92.1% | 115% | 88.5% | 102% | 95.8% | 109%
CC(=O)Oc1ccc(C2=Cc3ccc(OC(C)=O)cc3OC2C)cc1 (centres undefined) | 49.3% | 82.9% | 98.2% | 81.8% | 33.7% | 69.4% | 17.2% | 61.5% | 47.5% | 102% | 62.8% | 28.4% | – | 67.9% | 68.9% | 57.9% | 69.9% | 28% | 81.3% | 49.8%
CCN1CCOC1C(C)C (centres undefined) | 102% | 109% | 103% | 99.5% | 107% | 114% | 97.1% | 101% | 94.2% | 110% | 110% | 90.3% | – | 99.2% | 109% | 102% | 105% | 95% | 104% | –
CCCCCCOc1ccc(/C=C/C(=O)c2ccc(B(O)O)cc2)cc1 | 76.2% | 75.6% | 85.9% | 89.8% | 91.7% | 5.7% (active) | 66.1% | 75.7% | 73% | 103% | 88.5% | 82.5% | 86.8% | 73.8% | 74.2% | 76.1% | 111% | 79.1% | 83.4% | 80.8%
O=C(CCc1ccccc1)N1CCN(C(=O)CCc2ccccc2)CC1 | 101% | 99.3% | 95.2% | 105% | 114% | 84.1% | 98.3% | 99.9% | 94.6% | 102% | 140% | 108% | – | 90.8% | 109% | 117% | 111% | 104% | 92.6% | –
CCCCNC(=O)Oc1ccc(/C(=C(\C)c2ccc(OC)cc2)c2ccc(OCCN3CCCCC3)cc2)cc1 | 68.4% | 96.5% | 87.6% | 69.1% | 34.6% | 47.2% | 74% | 47.5% | 17.1% | -7.56% (active) | 72.9% | -0.634% (active) | – | 53.4% | 28.6% | 66.9% | 12.5% | 5% (active) | -9.86% (active) | -54.8% (active)
O=C(COc1ccc(Cl)cc1Cl)Oc1coc(CSc2nc3ccccc3s2)cc1=O | 94.5% | 93.8% | 114% | 107% | 101% | 110% | 74.8% | 27.8% | 113% | 114% | 106% | 83% | 93.4% | 86.8% | – | 102% | 105% | 98.6% | 27.3% | 110%
COc1ccc(/C(=C/c2cc(OC)c(OC)cc2[N+](=O)[O-])C(=O)O)cc1 | 103% | 101% | 118% | 94.1% | 110% | 97.2% | 107% | 108% | 106% | 127% | 124% | 94.6% | – | 96.7% | 126% | 111% | 121% | 99.6% | 118% | 104%
